Pf Dd2 inh = inhibitors of Plasmodium falciparum Dd2 growth | AID 1347417 | P. falciparum Dd2 growth, SYBR Green, 72 h | 120,000 compounds, 4.3% hits | Potency, µM (highest dose often 28.9 µM), usual class: inhibitors; active = well fitted inhibition curve with a large enough effect; also: nearly all actives have a fitted effect of over 65% in size
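Readout: SYBR Green fluorescence, 485 nm excitation, 535 nm emission, after ~16 h lysis at 37C. Before that, Dd2-infected red cells (2.5% hematocrit) grew 72 h with compound, 29 uM top final concentration.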
Hits are given with their value; – = inactive; [ ] = another dose, or the depositor's remark. Only a selection was taken, and hits are over-represented in it overall.

SMILES	Pf Dd2 inh
COCCn1cnc2ccc(OCC3CC3)nc2c1=O	–
Cc1ccc(-n2ncc3c2CCCC3NC(=O)c2cc(C(C)C)no2)cc1C (configuration not stated)	–
Cc1ccc([S+](=O)([O-])N2CCC(c3nn(C)c(=O)[nH]3)CC2)cc1	–
CS(=O)(=O)N(Cc1cccnc1)C1CN(C(=O)CCC2CCCC2)C1	–
COc1ccc(CN2CCCn3nc(C)c(-c4ccccc4Oc4ccccc4)c32)cc1O	1.3µM
COc1ccc(C(=O)N2CCC3(CC2)NCCc2c3[nH]c3ccccc23)cc1	–
Clc1ccc(-c2cnc([C@@H]3COCCN3C3CCC3)[nH]2)cc1	–
CCc1ccc(NC(=O)c2ccc(Cn3nc(N4CCN(c5ccccc5)CC4)ccc3=O)o2)cc1	11µM
O=C1N[C@H](CC(=O)N2CCN(c3ccccn3)CC2)C(=O)Nc2ccccc21	–
Cc1ccc2c(c1)N1C(=O)OC[C@@H]1CCN(C(=O)NC1CCCCC1)C2	–
Cc1nn(C)c(C)c1S(=O)(=O)N1C[C@@H](NS(C)(=O)=O)[C@H](C(C)C)C1	–
CCOc1ccccc1C1NC(=O)N(CC(=O)N2CCN(c3ccc(F)cc3)CC2)C2=C1C(=O)OC2 (configuration not stated)	–
CN(C(=O)NC1CCCC1)C1CCc2ccccc2C1 (configuration not stated)	–
CN(C)C(=O)C1CN(C(=O)Nc2cc(F)cc(F)c2)CC12CCOCC2 (configuration not stated)	–
CCOC(=O)C1=C(C)N=C2SC=C(CC(=O)NCc3ccco3)N2C1c1ccccc1F (configuration not stated)	–
CC1CCN(C(=O)c2ccccc2OCC2CCCN(C(=O)c3ccncc3)C2)CC1 (configuration not stated)	–
CNc1ccc(-c2noc([C@@H]3CCCN3Cc3cnc4ccccc4c3)n2)cn1	–
CCCCC(=O)N(C)CC1CCOC1 (configuration not stated)	–[5.79 µM]
COCCN1CCC(C(=O)Nc2ccc(Oc3ccccc3F)cc2)CC1	13µM
O=C(CC1CCOCC1)NCc1cc(F)ccc1F	–
CC(C)CC(=O)N1[C@@H]2CC[C@H]1CC(NC(=O)c1ccc(F)cc1)C2 (some centres not stated)	–
O=C(COc1ccc(Cl)cc1)N1CCC(Cc2nc(-c3ccccc3)no2)CC1	–
CC(C)OCCCNC(=O)c1ccc2c(c1)N(Cc1c(F)cccc1Cl)C(=O)c1ccccc1S2	–
Cc1ccc(-c2noc([C@@H]3Cc4nc[nH]c4CN3C(=O)c3ccc(F)cc3)n2)cc1	–
CC(C)c1ccc(N2C(=S)N[C@H]3[C@@H](O)[C@H](O)C[C@@H](C(=O)N(C)Cc4ccccc4)[C@H]32)cc1	13µM
SMILES	Pf Dd2 inh
c1ccc(OCCn2c(COc3ccccc3)nc3ccccc32)cc1	–
Cc1ncc2c(n1)CCCN(CC(=O)NC1CC1)C2=O	–
O=C(NCc1nnc2n1C(C(=O)NCCc1ccc(Cl)cc1)CC2)C1CC1 (configuration not stated)	–
CNC(=O)NC[C@H]1CCN(Cc2ccccc2)C[C@H]1N(C)C	–
Cc1cccc(NC(=O)N2CCC(Oc3ccc(-c4noc(C)n4)cc3)C2)c1 (configuration not stated)	–[5.79 µM]
CC(=O)c1ccc(NC(=O)Cn2cccc2-c2nc(-c3ccc4c(c3)OCO4)no2)cc1	–
O=C(Cn1cccn1)N1CC(c2noc(C3CCCN3CC3CC3)n2)C1 (configuration not stated)	–
CC(C)c1nc2c(c(-c3ccc(Cl)cc3)n1)CCN(C(=O)c1ccc(C(F)(F)F)cc1)CC2	10µM
Cc1cc(O)c(C(c2ccccc2)N2CCN(C)CC2)c(=O)n1Cc1ccco1 (configuration not stated)	–
O=C1NC2(CCN(Cc3ccccc3C(F)(F)F)C2)COc2ccccc21 (configuration not stated)	–
CCc1ccc2oc(C(=O)Nc3nonc3CC)c(C)c2c1	–
CC(=O)N1Cc2ccccc2CC2(CCN(C)CC2)C1	–
CCOC(=O)c1c(NC(=O)C(C)Sc2cn(CCNC(=O)c3c(F)cccc3F)c3ccccc23)sc2c1CCC2 (configuration not stated)	7.94µM
CCCn1c(C)cnc1CC1CCCN(S(=O)(=O)c2cn(C)cn2)C1 (configuration not stated)	–
Cc1cccnc1C(=O)N[C@@H]1CN(Cc2ccccc2)C[C@H]1CN(C)C	–
CCOc1ccc(C2Cn3nnc(-c4nc(-c5ccccc5)no4)c3CO2)cc1 (configuration not stated)	–
Cc1cc(Nc2cccc(Cl)c2)nc2ccc(NC(=O)c3cncc(Br)c3)cc12	2.8µM
Cc1ccc(C(=O)N2C(C(=O)NC(C)C)COC23CCN(C(=O)c2cccc([N+](=O)[O-])c2)CC3)cc1 (configuration not stated)	–
CN1C(=O)C2(c3ccccc31)N(c1ccc(F)c(Cl)c1)C(=O)CS2(=O)=O (configuration not stated)	–
Cc1c(C(=O)Nc2ccc(F)c(Cl)c2)oc2ccc(S(=O)(=O)N(C)C3CCCCC3)cc12	–
Cc1ccc(S(=O)(=O)N2CCn3c(nn(CC4CC4)c3=O)C2)c(C)c1	–
O=C(NCC(c1cccnc1)N1CCOCC1)C(=O)Nc1ccc(F)cc1 (configuration not stated)	–
Cc1ccc2oc(-c3ccc(C)c(NC(=O)c4ccc(N5CCC(C)CC5)c([N+](=O)[O-])c4)c3)nc2c1	–
COc1ccc(Cl)cc1NC(=O)Cn1c(-c2ccc(F)cc2)nc(C)c(CCO)c1=O	14µM
C=CCNC(=O)CCc1c(C)nn(-c2ccc(F)cc2)c1Oc1ccccc1	7.9µM
SMILES	Pf Dd2 inh
CC(=O)c1cccc(NC(=O)Nc2cc3c(cc2N2CCCC2)n(C)c(=O)n3C)c1	–
COc1ccc(CCNc2ncnc3c2c(-c2ccccc2)cn3-c2cccc(Cl)c2)cc1OC	8.9µM
COc1cccc(-c2cc3c(=O)n(CCNC(=O)c4ccc(F)cc4)ccn3n2)c1	–
CCCNC(=O)N1CCc2c(sc3ncnc(N4CCN(C)CC4)c23)C1	–
O=C(NCc1ccccc1F)c1ccc(CSc2nc3cccnc3n2Cc2ccccc2)cc1	–
Cc1ccc(NC(=O)c2oc3ccc(S(=O)(=O)N(C)C4CCCCC4)cc3c2C)c(C)c1	–
CCn1cc2nc(SCc3cc(C)ccc3C)n(Cc3ccc(C)cc3)c(=O)c2n1	10µM
COc1cc(CN2CCOCC2)ccc1OCC(O)CN1CCSCC1 (configuration not stated)	–
COc1ccccc1NC(=O)c1c(NC(=O)c2ccco2)sc2c1CCC(C(C)(C)C)C2 (configuration not stated)	–
COc1ccc(S(=O)(=O)Nc2ccc3c(c2)N(C(C)=O)CCC3)cc1F	10µM
O=C(Nc1ccc(Oc2ccccc2F)cc1)C1CCCCN1C(=O)c1cccnc1 (configuration not stated)	–
Cc1noc([C@@H]2CN(C(=O)CC3CCCC3)C[C@H]2CO)n1	–
CN(C(=O)Cc1ccc(F)cc1)C1CCCc2ccccc21 (configuration not stated)	16µM
COc1ccc(-c2c(C)c3cc(OC(=O)N4CCOCC4)ccc3oc2=O)cc1	–
Cc1ccn2c(Nc3ccccc3C)c(-c3ccccc3)nc2c1	–
O=C(c1ccccc1Cl)N1CCN(c2nc3ncccc3o2)CC1	–
COc1ccc(-c2cc(N3CCCC(NC(=O)Cc4cccs4)C3)n[nH]2)cc1 (configuration not stated)	–
O=C(Nc1ccccc1)Nc1cccc(-c2nnc3n2CCCC3)c1	–
O=C(NC1CCN(c2cc(-c3cccs3)[nH]n2)C1)c1cccc(OC(F)(F)F)c1 (configuration not stated)	–
Cc1ccc(-n2c(C3CCN(C(=O)Cc4ccccc4Cl)CC3)n[nH]c2=O)cc1	–
Cn1cnc(S(=O)(=O)N2CCCN(C(=O)c3ccncc3)CCNC(=O)CC2c2ccccc2)c1 (configuration not stated)	–
